# Reference: PubChem BioAssay (NCATS)
# Inconclusive results are not listed. Entries that show only a call come without a potency. Calls of active or inactive are those of the source. The call rests on the fitted dose curve; in most records, active means well fitted cell-killing curve with a large enough effect; inconclusive means small, poorly fitted or top-dose-only effect; inactive means flat fitted curve, though single readings scatter.
# How the values were obtained:
# [1] = Cell Viability - LYMP2-009 (AID 968); further: nearly all actives have a fitted effect of over 55% in size; further: potency means the concentration at half of the fitted maximal effect
# [2] = Cell Viability - LYMP2-011 (AID 969); further: nearly all actives have a fitted effect of over 60% in size; further: potency means the concentration at half of the fitted maximal effect
# Outline: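 Human lymphoblastoid cells (2500/well) were plated in complete medium, preincubated 5 hr at 37 C, then exposed to compounds for 24 hr at 37 C. Intracellular ATP was read by CellTiter-Glo luminescence, and AC50 came from Hill-equation concentration-response fits.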
# [3] = Cell Viability - LYMP2-013 (AID 970); further: nearly all actives have a fitted effect of over 55% in size; further: potency means the concentration at half of the fitted maximal effect
# Outline: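 Human lymphoblastoid cells, 2500/well, were preincubated 5 hr at 37 C, then treated with compounds for 24 hr at 37 C in complete medium. Intracellular ATP was read by CellTiter-Glo luminescence; AC50 from Hill-equation fits of concentration-response data.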
# [4] = Cell Viability - LYMP2-015 (AID 971); further: nearly all actives have a fitted effect of over 55% in size; further: potency means the concentration at half of the fitted maximal effect
# Outline: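 Human lymphoblastoid cells (2500/well) in complete medium were preincubated 5 hr at 37 C, then compound-treated 24 hr at 37 C. Intracellular ATP was read by CellTiter-Glo luminescence after 30 min at room temperature; AC50 came from Hill-equation concentration-response fits.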
# [5] = Cell Viability - LYMP2-017 (AID 972); further: nearly all actives have a fitted effect of over 55% in size; further: potency means the concentration at half of the fitted maximal effect
# Outline: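 Human lymphoblastoid cells (2500/well) were seeded in complete medium, held 5 hr at 37 C, then exposed to compounds for 24 hr at 37 C. Intracellular ATP was read by CellTiter-Glo luminescence after 30 min at room temperature, with AC50 values from Hill-equation fits.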
# [6] = Cell Viability - LYMP2-019 (AID 973); further: nearly all actives have a fitted effect of over 55% in size; further: potency means the concentration at half of the fitted maximal effect
# Outline: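 Human lymphoblastoid cells were seeded at 2500 cells/well, preincubated 5 hr at 37 C, then exposed to compounds for 24 hr at 37 C in complete medium. Intracellular ATP was measured by CellTiter-Glo luminescence; AC50 from Hill fits.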
# [7] = Cell Viability - LYMP2-021 (AID 974); further: potency means the concentration at half of the fitted maximal effect
# Outline: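 Human lymphoblastoid cells (2500/well) were preincubated 5 hr at 37 C, then exposed to compounds for 24 hr at 37 C in complete medium. Intracellular ATP was read by CellTiter-Glo luminescence; AC50 came from Hill-equation fits of concentration-response data.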
# [8] = Cell Viability - LYMP2-023 (AID 975); further: nearly all actives have a fitted effect of over 55% in size; further: potency means the concentration at half of the fitted maximal effect
# Outline: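 Human lymphoblastoid cells (2500/well) were preincubated 5 hr at 37 C, then exposed to compounds for 24 hr at 37 C in complete medium. Cellular ATP was read by CellTiter-Glo luminescence, and AC50 came from Hill-equation fits.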
# [9] = Cell Viability - LYMP2-025 (AID 976); further: series mostly up to about 92 µM
# Outline: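 Human lymphoblastoid LYMP2-025 cells (2500/well) were pre-incubated 5 hr at 37 C, then treated with compounds for 24 hr at 37 C in complete medium. Viability was read as intracellular ATP by CellTiter-Glo luminescence; AC50 from Hill fits.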
# [10] = Cell Viability - LYMP2-002 (AID 977);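 further: compound exposure lasted 24 h at 37 °C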; further: potency means the concentration at half of the fitted maximal effect
# Outline: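 Human lymphoblastoid LYMP2-002 cells, 2500 per well, exposed to compounds for 24 h at 37 C in complete medium; viability read as intracellular ATP by CellTiter-Glo luminescence, AC50 from Hill fits.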
# [11] = Cell Viability - LYMP2-006 (AID 978); further: nearly all actives have a fitted effect of over 60% in size; further: potency means the concentration at half of the fitted maximal effect
# Outline: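 Concentration-dependent loss of intracellular ATP in a human lymphoblastoid line after 24 hr treatment at 37 C was measured by CellTiter-Glo luminescence, with AC50 values obtained from standard Hill-equation modelling.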
# [12] = Cell Viability - LYMP2-007 (AID 979);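 further: cells exposed to compound for 24 h before reading; nearly all actives have a fitted effect of over 60% in size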; further: potency means the concentration at half of the fitted maximal effect
# Outline: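 Human lymphoblastoid cells (2500/well) were plated in complete medium, incubated 5 hr at 37 C, then exposed to compounds for 24 hr at 37 C. Intracellular ATP was read by CellTiter-Glo luminescence after 30 min at room temperature; AC50 from Hill fits.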
# [13] = Cell Viability - LYMP2-008 (AID 980); further: nearly all actives have a fitted effect of over 60% in size; further: potency means the concentration at half of the fitted maximal effect
# Outline: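 Human lymphoblastoid cells (2500/well) were plated, held 5 hr at 37 C, then exposed to compounds for 24 hr at 37 C in complete medium. Intracellular ATP was read by CellTiter-Glo luminescence; AC50 from Hill-fitted concentration-response.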
# [14] = Cell Viability - LYMP2-010 (AID 981); further: nearly all actives have a fitted effect of over 55% in size; further: potency means the concentration at half of the fitted maximal effect
# Outline: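 Human lymphoblastoid LYMP2-010 cells (2500/well) were preincubated 5 hr at 37 C, then exposed to compounds for 24 hr at 37 C in complete medium. Intracellular ATP was measured by CellTiter-Glo luminescence after 30 min at room temperature; AC50 from Hill-fitted concentration-response.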
# [15] = Cell Viability - LYMP2-012 (AID 982); further: potency means the concentration at half of the fitted maximal effect
# [16] = Cell Viability - LYMP2-014 (AID 983); further: nearly all actives have a fitted effect of over 50% in size; further: potency means the concentration at half of the fitted maximal effect
# Outline: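 Human lymphoblastoid cells (2500/well) were pre-incubated 5 hr at 37 C, then exposed to compounds in complete medium for 24 hr at 37 C. Intracellular ATP was read by CellTiter-Glo luminescence after 30 min at room temperature; AC50 from Hill fits.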
# [17] = Cell Viability - LYMP2-016 (AID 984); further: nearly all actives have a fitted effect of over 55% in size; further: potency means the concentration at half of the fitted maximal effect
# Outline: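 Acute toxicity in a Coriell human lymphoblastoid line is scored as loss of intracellular ATP over 24 h of treatment in complete medium. CellTiter-Glo signal is fitted across concentrations with the Hill equation to give AC50.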
# [18] = Cell Viability - LYMP2-018 (AID 985);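 further: compound exposure lasted 24 hr at 37 °C; nearly all actives have a fitted effect of over 50% in size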; further: potency means the concentration at half of the fitted maximal effect
# Outline: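 Human lymphoblastoid cells (2500/well) were pre-incubated 5 hr at 37 C, then exposed to compounds for 24 hr at 37 C in complete medium. Viability was read as intracellular ATP by CellTiter-Glo luminescence; AC50 values came from Hill-equation fits.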
# [19] = Cell Viability - LYMP2-022 (AID 987); further: nearly all actives have a fitted effect of over 55% in size; further: potency means the concentration at half of the fitted maximal effect
# Outline: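 Human lymphoblastoid cells, 2500/well, preincubated 5 hr at 37 C, then exposed to compounds over a concentration range for 24 hr at 37 C in complete medium. Viability read as intracellular ATP by CellTiter-Glo luminescence after 30 min at room temperature; AC50 from Hill fits.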
# [20] = Cell Viability - LYMP2-024 (AID 988); further: nearly all actives have a fitted effect of over 60% in size; further: potency means the concentration at half of the fitted maximal effect
# Outline: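 Human lymphoblastoid cells (2500/well) in complete medium were preincubated 5 hr at 37 C, then exposed to compounds for 24 hr at 37 C. Intracellular ATP was read by CellTiter-Glo luminescence; AC50 from Hill-equation fits of concentration-response data.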
Compound,Potency [1],Potency [2],Potency [3],Potency [4],Potency [5],Potency [6],Potency [7],Potency [8],outcome [9],Potency [10],Potency [11],Potency [12],Potency [13],Potency [14],Potency [15],Potency [16],Potency [17],Potency [18],Potency [19],Potency [20]
CCn1cc(C(=O)O)c(=O)c2ccc(C)nc21,inactive,inactive,inactive,inactive,inactive,inactive,inactive,inactive,inactive,inactive,inactive,inactive,inactive,inactive,inactive,inactive,inactive,inactive,inactive,inactive
CC/C(=C(\c1ccccc1)c1ccc(OCCN(C)C)cc1)c1ccccc1,50.1 µM (active),50.1 µM (active),50.1 µM (active),,50.1 µM (active),50.1 µM (active),50.1 µM (active),50.1 µM (active),,39.8 µM (active),50.1 µM (active),50.1 µM (active),50.1 µM (active),50.1 µM (active),50.1 µM (active),50.1 µM (active),39.8 µM (active),50.1 µM (active),39.8 µM (active),50.1 µM (active)
CCCCC1C(=O)N(c2ccccc2)N(c2ccccc2)C1=O,inactive,inactive,inactive,inactive,,inactive,inactive,inactive,inactive,inactive,inactive,inactive,inactive,inactive,inactive,inactive,inactive,inactive,inactive,inactive
O=C(O)Cc1cccc2ccccc12,inactive,inactive,inactive,inactive,inactive,inactive,inactive,inactive,inactive,inactive,inactive,inactive,inactive,inactive,inactive,inactive,inactive,inactive,inactive,inactive
O=c1cc(-c2ccc(O)cc2)oc2cc(O)cc(O)c12,,,,,,inactive,,,,,,,,,,inactive,,,,
CN(C)CCC(c1ccccc1)c1ccccn1 (configuration not stated),inactive,inactive,inactive,inactive,inactive,inactive,inactive,inactive,inactive,inactive,inactive,inactive,inactive,inactive,inactive,inactive,inactive,inactive,inactive,inactive
O=C1NC(=O)C(c2ccccc2)(c2ccccc2)N1,inactive,inactive,inactive,inactive,inactive,inactive,inactive,inactive,inactive,inactive,inactive,inactive,inactive,inactive,inactive,inactive,inactive,inactive,inactive,inactive
CCCNC(=O)NS(=O)(=O)c1ccc(Cl)cc1,inactive,inactive,inactive,inactive,inactive,inactive,inactive,inactive,inactive,inactive,inactive,inactive,inactive,inactive,inactive,inactive,inactive,inactive,inactive,inactive
CC1=C(/C=C/C(C)=C/C=C/C(C)=C/C(=O)Nc2ccc(O)cc2)C(C)(C)CCC1,,63.1 µM (active),50.1 µM (active),,50.1 µM (active),50.1 µM (active),50.1 µM (active),50.1 µM (active),,,50.1 µM (active),39.8 µM (active),50.1 µM (active),50.1 µM (active),39.8 µM (active),50.1 µM (active),63.1 µM (active),50.1 µM (active),39.8 µM (active),39.8 µM (active)
CC(=O)O[C@]1(C(C)=O)CC[C@H]2[C@@H]3C=C(Cl)C4=CC(=O)[C@@H]5C[C@@H]5[C@]4(C)[C@H]3CC[C@@]21C,inactive,inactive,inactive,inactive,inactive,inactive,inactive,inactive,inactive,inactive,inactive,inactive,inactive,inactive,inactive,inactive,inactive,inactive,inactive,inactive
O=c1[nH]cnc2c1ncn2[C@H]1CC[C@@H](CO)O1,inactive,inactive,inactive,inactive,inactive,inactive,inactive,inactive,inactive,inactive,inactive,inactive,inactive,inactive,inactive,inactive,inactive,inactive,inactive,inactive
CC(=O)c1ccc(S(=O)(=O)NC(=O)NC2CCCCC2)cc1,inactive,inactive,inactive,inactive,inactive,inactive,inactive,inactive,inactive,inactive,inactive,inactive,inactive,inactive,inactive,inactive,inactive,inactive,inactive,inactive
O=C(O)c1cc(O)c2c(c1)C(=O)c1cccc(O)c1C2=O,,,,50.1 µM (active),,,,,,,,,,inactive,inactive,inactive,inactive,inactive,inactive,inactive
O=c1c(O)c(-c2ccc(O)cc2)oc2cc(O)cc(O)c12,inactive,inactive,inactive,inactive,inactive,inactive,inactive,inactive,inactive,inactive,inactive,inactive,inactive,inactive,inactive,inactive,inactive,inactive,inactive,inactive
O=c1c(-c2ccc(O)cc2)coc2cc(O)ccc12,inactive,inactive,inactive,inactive,inactive,inactive,inactive,inactive,inactive,inactive,inactive,inactive,inactive,inactive,,inactive,inactive,inactive,inactive,inactive
